Compound activity from PubChem.
In the library only some 6.5% were active in any assay of this set; here they are far more common.
FMDV inh = blocks foot and mouth disease virus; Potency, µM (top dose mostly 57.9 µM), for inactives: at the top dose activity change, negative = inhibition, most hits filed as inhibitors; 410,000 compounds, 1.2% hits; AID 1159524; FMDV antiviral cell-based qHTS; calls by dose curve; tested in HEK293T cells; also: read-out not given here; potency is read from the fitted curve at half-maximal effect; nearly all actives have a fitted effect of over 45% in size
VACV Venus inh = inhibitors of vaccinia virus (Venus reporter). Vaccinia virus Venus reporter expression, fluorescence. Potency, µM (series often up to 36.5 µM), for inactives: at the top dose activity change, negative = inhibition, hits mostly inhibitors. 330,000 compounds, 0.46% hits. AID 720580; calls by dose curve; tested in A549 cells; also: potency is read from the fitted curve at half-maximal effect; nearly all actives have a fitted effect of over 30% in size
LASV entry inh = Lassa virus entry inhibition; Lassa virus pseudotype entry inhibition, cell reporter; Potency, µM (highest dose often 37.9 µM), without a hit: at the top dose activity change, negative = inhibition, hits mostly inhibitors; 300,000 compounds, 1.2% hits; AID 540256; calls by dose curve; tested in HEK293 cells; also: potency is read from the fitted curve at half-maximal effect; nearly all actives have a fitted effect of over 50% in size
Marburg entry inh = Marburg virus entry inhibition; AID 540276; Potency, µM (highest dose often 37.8 µM), for the others: at the highest dose activity change, negative = inhibition, hits mostly inhibitors; Marburg virus pseudotyped entry inhibition, cell reporter; 300,000 compounds, 1.8% hits; calls by dose curve; tested in HEK293 cells; also: potency is read from the fitted curve at half-maximal effect
HCMV inh = blocks human cytomegalovirus replication; HFF cells, HCMV-luciferase reporter, 72 h; active compounds read low; activity change, negative = inhibition, % at 57.5 µM; 410,000 compounds, 4.5% hits; AID 1259415; in the data active = activity change below about -60%; inconclusive = no clear call, values can overlap the other calls; inactive = above about -39%
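Inhibition of viral replication was scored as loss of reporter luminescence in HFFs infected with HCMV-luciferase (MOI 1 PFU/cell) for 72 h; compounds tested at 2 doses, normalized to buffer and Salinomycin controls.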
VACV mCherry inh = inhibitors of vaccinia virus infection (mCherry reporter signal). Vaccinia virus mCherry reporter infection, fluorescence. Potency, µM (titrated, usually from 36.5 µM), for the others: top-dose activity change, negative = inhibition, usual class: inhibitors. 310,000 compounds, 0.63% hits. AID 720579; calls by dose curve; tested in A549 cells; also: potency is read from the fitted curve at half-maximal effect; nearly all actives have a fitted effect of over 35% in size
* = called active by the depositor; i = inactive; u = inconclusive; x = no result given; ! = not active in a repeat; [ ] = another dose, or the depositor's remark. % is scaled to controls: 0 for no effect and ±100 for the full control effect.

SMILES	FMDV inh	VACV Venus inh	LASV entry inh	Marburg entry inh	HCMV inh	VACV mCherry inh
Cc1cccc(CC(=O)NCCN2CCOCC2)c1	-7%	-6%	9%[46.1 µM]	19%[46.1 µM]	56	-15%
O=C(CN1C(=O)/C(=C/c2ccc(C(F)(F)F)cc2)Sc2ccccc21)NCCCN1CCOCC1	-10%	x	x	x	-39	x
Cn1c(=O)c2c(nc(N3CCN(c4ccccn4)CC3)n2Cc2ccccc2Cl)n(C)c1=O	7%	x	21µM*	u	-1	x
CC(C(=O)c1ccc(-c2ccccc2)cc1)[n+]1ccccc1 (stereo not drawn)	-21%	-27%	u	10µM*	-97*	-27%
CN(CCc1ccccc1)C(=O)c1ccc(NC(=O)Cc2ccc(NC(=O)C3CCN(C(=O)C4CC4)CC3)cc2)cc1	-11%	-18%	x	x	u	i
CCOc1ccc(CNC(=S)N/N=C/c2ccc(OC)c(OC)c2)cc1	8%	u	2.8µM*	-72%	3	u
Cc1ccc2nc(C3CCCCC3)c(Cc3ccccc3C(F)(F)F)n2c1	-24%	-20%	x	x	-70*	i
COc1cccc(/C=N/n2c(N)c(S(=O)(=O)c3cccs3)c3nc4ccccc4nc32)c1OC	17%	x	-30%	-24%	-81*	x
CC1CCCN(c2cccc3c2S(=O)(=O)N(Cc2cccc(F)c2)[C@@H](C)[C@H](c2ccccc2)O3)C1 (stereo partly drawn)	x	x	x	x	-15	x
CSc1nc2ccccc2nc1N(C)S(=O)(=O)c1ccc(C)cc1	-18%	-7%	-11%[46.1 µM]	15%[46.1 µM]	-66*	i
CC(=O)c1c(NCc2ccccc2)nc(=O)n(-c2ccccc2)c1C	28%	x	u	12%	-29	x
Nc1ccc(C(=O)Nc2ccc(Nc3ccncc3)cc2)c([N+](=O)[O-])c1	-11%	-10%	x	x	21	i
C[C@]12C=CC(=O)C=C1CC[C@@H]1C2=CC[C@]2(C)[C@@H](C(=O)CN3CCN(c4cc(N5CCCC5)nc(N5CCCC5)n4)CC3)CC[C@@H]12	-4%	u	-25%	5.6µM*	u	1µM*
CCc1nc(N2CCN(C(=O)c3ccco3)CC2)c(C#N)c2c1COC(C)(C)C2	-21%	-27%	u	-6%[46.1 µM]	-1	u
CC(=O)OC1CC[C@]2(C)C(CCC3C2CC[C@]2(C)C(C4=CC(=O)OC4)C(OC(C)=O)CC32O)C1 (stereo partly drawn)	u	1.1µM*	x	x	x	1µM*
COc1ccccc1NCC(=O)N/N=C/c1cccnc1	-7%	-3%	-23%[14.3 µM]	-7%	21	-13%
COCC(=O)Nc1cc(C(=O)N2CC3CC4CC(C3)CC2C4)c2c(c1)nc(-c1ccncc1)n2C	-4%	-2%	x	x	x	-5%
Cc1ccc([N+](=O)[O-])c(C(=O)Nc2cccnc2Cl)c1	-1%	-13%	x	x	-15	i
O=C(Nc1ccc(C(F)(F)F)cc1)C1CCC(CNS(=O)(=O)c2cccc3nsnc23)CC1 (stereo not drawn)	-3%	-6%	6%[46.1 µM]	u	-7	-14%
CN(C)CCCN(C(=O)c1cc(-c2cccs2)nc2ccccc12)c1nc2ccc(F)cc2s1	-17%	u	6.3µM*	u	18	u
NS(=O)(=O)c1ccc(CCNC(=O)c2ccc(Cl)c(S(=O)(=O)N3CCCCC3)c2)cc1	45µM*	295%	u	u	u	114%
CCOC(=O)C(C)Sc1nc(-c2ccccn2)ncc1OC (stereo not drawn)	4%	-13%	-15%	u	-21	u
CN1CCN(c2ccc(Cl)cc2NC(=O)c2ccc(S(=O)(=O)N(C)C)cc2)CC1	6%	-17%	-3%	u	77	i
Cc1cc(C)c(C(=O)CSc2nnc(C)s2)c(C)c1	4%	-2%	6%[46.1 µM]	4%[46.1 µM]	-61*	-6%
COc1ccc(OC)c(NC(=O)C2CCN(S(=O)(=O)c3ccc4c(c3)CC(C)N4C(C)=O)CC2)c1 (stereo not drawn)	-22%	-16%	-12%[46.1 µM]	3%[46.1 µM]	-86*!	-19%
SMILES	FMDV inh	VACV Venus inh	LASV entry inh	Marburg entry inh	HCMV inh	VACV mCherry inh
CCn1cc([N+](=O)[O-])c(C(=O)N2N=C(c3ccc4ccccc4c3)CC2c2cc(Br)ccc2O)n1 (stereo not drawn)	-16%	u	u	u	x	14µM*
Cc1ccccc1Cn1ccc(NC(=O)CCSc2nc(-c3ccco3)cc(C(F)(F)F)n2)n1	0%	8%	-27%	1.1µM*!	7	x
CCN(C(=O)COc1cc(=O)n(C)c2ccccc12)c1cccc(Cl)c1	-29%	x	-6%	1%	-90*	x
CC1(NC(=O)CCc2nc3sc4c(c3c(=O)[nH]2)CCCC4)CCS(=O)(=O)C1 (stereo not drawn)	3%	2%	-9%	-3%[46.1 µM]	-1	-4%
CC(CC(=O)Nc1ccc(Cl)c(S(=O)(=O)N2CCOCC2)c1)c1ccccc1 (stereo not drawn)	u	u	-44%	u	-82*	-14%
COC(=O)C1=C(C)N(Cc2ccccc2)C(=NCc2cccc(C(F)(F)F)c2)N[C@H]1c1cccc(C(F)(F)F)c1	40µM*	28µM*	x	x	x	10µM*
Cc1[nH]c(C)c(C(=O)/C=C/c2ccc([N+](=O)[O-])cc2)c1C	21%	x	x	x	-101*	x
CCOC(=O)c1cnn(-c2sc(C(=O)OCC)c(C)c2C(=O)OCC)c1N	x	-16%	3%	3%	-68*	-2%
CC(=O)N1CCC[C@H]1C(=O)NCC1Cc2cc(F)cc(-c3ccc(F)c(C)c3)c2O1 (stereo partly drawn)	2%	-2%	x	x	x	-14%
COc1cc(NC(=O)CN2C(=O)C(c3ccc(Cl)cc3)=NC23CCCCC3)cc(OC)c1	-26%	-18%	-22%[46.1 µM]	u	-93*	-22%
COc1ccccc1C(=O)N[C@@H]1c2ccccc2C2(CCN(Cc3cnn(C)c3C)CC2)[C@H]1O	4%	-4%	x	x	x	-21%
COC1=C[C@H](C(=O)NC2CCN(Cc3ccccc3)CC2)[C@@]2(C)Cc3ccccc3[C@@H]2CC1=O	x	x	x	-18%[14.2 µM]	x	x
c1ccc(C2=Nn3c(nnc3-c3cccnc3)SC2)cc1	-6%	x	-1%	-32%	-22	x
CC(C)c1ccc(-c2nc3ccccc3s2)cc1	0%	-10%	u	u	-95*	i
CN1CCc2nc(SCc3ccc(Cl)cc3)c(C#N)c(-c3cccs3)c2C1	-11%	-8%	0%	-16%	-109*	-18%
Cc1ccccc1Oc1nc2c(c(=O)n(C)c(=O)n2C)n1C	9%	-9%	13%	11%	-25	-12%
Cc1oc(-c2ccccc2F)nc1CS(=O)(=O)CC(=O)N1CCN(c2ccccc2)CC1	25µM*	u	6%[46.1 µM]	-6%[46.1 µM]	-19	u
CNc1ccc(Cl)cc1S(=O)(=O)c1ccccc1[N+](=O)[O-]	4%	-4%	x	x	u	-4%
CCOC(=O)c1c(C)oc2ccc(N(C(=O)c3ccncc3)S(=O)(=O)c3ccc(F)cc3)cc12	6%	-8%	-3%[46.1 µM]	u	-5	-16%
CCC(=O)/C=C1/Sc2ccccc2N1CC	-24%	u	-3%	18%	u	x
COc1ccc(N2CCN(C(=O)Cc3ccc(C)cc3)CC2)cc1	-17%	-14%	0%	2%	-15	-19%
CC(Nc1oc(-c2ccccc2)nc1C(C)(C)C)c1ccccc1 (stereo not drawn)	x	x	u	-5%[14.2 µM]	x	x
CCOc1cc(CNC(C)(C)CO)cc(Br)c1OCc1ccc(Cl)cc1Cl	u	u	u	18µM*	4	u
